Measured values published in PubChem BioAssay (NCI).
Compounds without any hit were thinned out: in the full panel of roughly 83,000, 20% have a hit.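 Single-dose data. Exposure time 48 hours. Values below 10 considered active.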 Activity calls are given as the source filed them.

Each compound was assayed on HL-60(TB) leukemia (assay: NCI-60 one-dose screen, 48 h (100 = growth as untreated, 0 = no growth, -100 = all killed)). Conditions: 10 µM unless noted.

SMILES | growth
CCCCC[C@H]1CC=C2C(=O)C=C[C@@H]2CC=CCCCC(=O)O[C@@H](CCCCC)CC=C2C(=O)C=C[C@@H]2CC=CCCCC(=O)O[C@@H](CCCCC)CC=C2C(=O)C=C[C@@H]2CC=CCCCC(=O)O1 | -32.4% [8.75 µM] (active)
CCOC(=O)/C(=C(\C)N)C1CC(=O)NC1=O (stereo not drawn) | 99.9% (inactive)
C/C=C(/C)C(=O)O[C@@H]1CC(C)(C)CC2C34OC(=O)[C@@]21CC[C@@]3(C)[C@]1(C)CCC2C(C)(C)C(=O)CC[C@]2(C)C1C[C@@H]4Cl (stereo partly drawn) | 101% (inactive)
NC(=O)c1cc(I)ccc1NC(=O)/C=C/c1ccccc1 | 0.952% (active)
O=C(/C=C/c1ccccc1Cl)c1cccc(OCCCCOc2cccc(C(=O)/C=C/c3ccccc3Cl)c2)c1 | 105% (inactive)
COc1ccc(-c2oc(=O)ccc2-c2cc(OC)c(OC)c(OC)c2)cc1O | -58.9% (active)
COc1ccc(/C=C2\Oc3cc(OCCCCN4CCCC4)ccc3C2=O)cc1 | 92.1% (inactive)
O=CCCCOCc1ccccc1 | 100% (inactive)
OC(COc1ccccc1Cl)CN1CCN(c2ccc(Cl)cc2)CC1 (stereo not drawn) | 109% (inactive)
COc1cc(N)c2ncccc2c1Cl | 85.6% (inactive)
CC(C)=CCc1cc(O)cc2c1OC(C=C(C)C)C1=C2C(=O)C2=C(C1=O)S(=O)(=O)CCN2 (stereo not drawn) | -31.5% (active)
Nc1ccccc1-c1n[nH]c(=O)[nH]c1=O | 105% (inactive)
COc1cc2c(cc1OC)-c1cc(OC)c(OC)cc1C(CN(C)C)C2 (stereo not drawn) | 69.8% [100 µM] (inactive)
